# Legend:
# Format in all cases: functional
# [1] = target: Solute carrier family 2, facilitated glucose transporter member 1 (Homo sapiens) (UniProt P11166); assay: ST_JUDE_LEISH: Cytotoxicity at 2uM final concentration against transgenic Leishmania Mexicana promastigotes LmGLUT1 that are glucose transport deficient and complemented with the human glucose transporter GLUT1. Activity is measured by DNA content using SYBR green in vitro
# [2] = target: Hexose transporter 1 (Plasmodium falciparum) (UniProt O97467); assay: ST_JUDE_LEISH: Cytotoxicity at 2uM final concentration against transgenic Leishmania Mexicana promastigotes LmPfHT that are glucose transport deficient and complemented with the Plasmodium falciparum hexose transporter. Activity is measured by DNA content using SYBR green in vitro
# [3] = target: Glucose transporter (Leishmania mexicana) (UniProt O61059); assay: ST_JUDE_LEISH: Cytotoxicity at 2uM final concentration against transgenic Leishmania Mexicana promastigotes LmGT2 that are glucose transport deficient and complemented with the L. Mexicana glucose transporter 2. Activity is measured by DNA content using SYBR green in vitro
# Solute carrier family 2, facilitated glucose transporter member 1 (Homo sapiens), sequence (P11166 whole entry): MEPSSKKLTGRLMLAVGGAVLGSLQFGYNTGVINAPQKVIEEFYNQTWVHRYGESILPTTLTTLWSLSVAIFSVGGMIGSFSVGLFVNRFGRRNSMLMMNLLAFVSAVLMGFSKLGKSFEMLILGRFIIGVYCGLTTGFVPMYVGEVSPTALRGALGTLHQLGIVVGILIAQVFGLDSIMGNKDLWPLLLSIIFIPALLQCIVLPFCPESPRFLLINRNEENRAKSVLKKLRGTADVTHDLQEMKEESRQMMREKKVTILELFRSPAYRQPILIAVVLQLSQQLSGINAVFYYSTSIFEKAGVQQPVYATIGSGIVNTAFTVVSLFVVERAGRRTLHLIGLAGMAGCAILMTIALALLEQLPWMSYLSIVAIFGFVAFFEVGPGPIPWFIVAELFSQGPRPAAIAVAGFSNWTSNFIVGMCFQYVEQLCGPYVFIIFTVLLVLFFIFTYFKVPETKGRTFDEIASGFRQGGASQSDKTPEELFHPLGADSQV
Compound,inhibition [1],inhibition [2],inhibition [3]
COc1cc(NC(=O)N2CCc3ccc(OCCN4CCCCC4)cc32)cc(C(F)(F)F)c1,0.69%,1.18%,3.59%
CCC[C@@H](C(=O)NCCc1cccc(OC)c1)N1C(=O)c2c(ccc(OC)c2OC)C1C(=O)Nc1c(C)cccc1C (some centres undefined),0.5%,0%,0.1%
CCc1cccc2c(C#N)cn(CC(=O)NCCc3ccccc3)c12,6.99%,9.88%,9.25%
CN(C)Cc1ccc(-c2cccc(Nc3nccc(NCC(O)c4ccccc4)n3)c2)cc1 (centres undefined),0.75%,1.38%,0.25%
Cc1c(N)ccc2[nH]c(-c3ccc(N)cc3)nc12,3.21%,4.3%,2.89%
CS(=O)(=O)c1ccc(CCNCc2ccc(-c3ccc(CN(C(=O)c4cccc(C#N)c4)C4CCN(Cc5ccccc5)CC4)cc3)nc2)cc1,5.06%,4.14%,5.74%
C=CCc1ccccc1OCC(O)CN(C1CCCCC1)C1CCCCC1 (centres undefined),-1.79%,-2.31%,5.77%
Cc1cc(N/N=C/c2cccc([N+](=O)[O-])c2)c2ccc(F)cc2n1,3.46%,2.8%,0.94%
Cc1ccccc1C1CCN(c2ncc(C(=O)NC3CC3)cc2Cl)CC1,-1.43%,5.9%,2.12%
COc1c(CNCCCCCCNCc2cc(Cl)c3ccccc3c2OC)cc(Cl)c2ccccc12,1.94%,7.04%,-0.2%
O=S(=O)(NCCN1CCCC1)c1ccc(-c2cccc(CNCc3ccc(F)cc3)c2)cc1,1.16%,1.09%,-0.22%
COc1cccc(-c2cc3nc4c(c(NCCCn5ccnc5)n3n2)CCCC4)c1,2.73%,5.03%,2.77%
N#Cc1ccc2[nH]c(-c3ccccc3)nc2c1,7.3%,6.06%,5.78%
Cc1ccc2[nH]c(-c3ccc(C=CC(=O)NC4CCN(Cc5ccccc5)CC4)cc3)nc2c1,2.64%,3.29%,5.84%
COc1ccc2nccc(N(C)CC3(O)CCN(CC(O)c4ccc5c(c4)NC(=O)CS5)CC3)c2n1 (centres undefined),-0.29%,-0.78%,-0.26%
COc1ccc(CNC2CCN(C)CC2)cc1-c1ccc(S(=O)(=O)NCc2ccccc2)s1,9.42%,11.8%,11.2%
COc1cc(Cc2cnc(N)nc2N)ccc1OCc1cccc(Oc2ccccc2)c1,2.15%,1.48%,0.19%

Compound,inhibition [1],inhibition [2],inhibition [3]
CC1CN(c2cnn(C/C=C/c3ccc(NC(=O)c4ccc5nonc5c4)cc3)c(=O)c2Cl)CC(C)N1 (centres undefined),4.72%,4.17%,3.26%
O=c1c2c([nH]c3cc(Cl)ccc13)CCCC2,4.95%,3.08%,3.09%
Cc1cccc2nc(-c3ccc(-c4cccc(NC(=O)C(C)CN(C)C)c4)cc3)[nH]c12 (centres undefined),8.52%,7.83%,3.93%
CC(=O)c1ccc(N2CCN(C(=O)Nc3ccc(Cl)cc3)CC2)cc1,9.4%,7.37%,8.94%
CS(=O)(=O)CCOCc1ccc(-c2ccc3ncnc(Nc4ccc(OCc5cccc(F)c5)c(Cl)c4)c3c2)o1,6%,4.18%,7%
Cc1ccc(C)c2sc(N(CCCn3ccnc3)C(=O)c3ccco3)nc12,4.42%,5.62%,5.23%
Cc1cccc2nc(-c3ccc(-c4cccc(NC(=O)Nc5ccc(Cl)cc5)c4)s3)[nH]c12,3.96%,3.55%,3.01%
COC(=O)c1cccc(CNCc2ccc(-c3cccc(-c4nc5cc(C(F)(F)F)ccc5[nH]4)c3)cc2)c1,11.9%,11%,11.5%
Cc1cc(N[C@@H](CC(C)C)C(=O)NCCOc2ccccc2)nc(NCCc2ccccc2)n1,1.89%,0.4%,2.69%
N#Cc1ccc2c(c1)CCN(CCC1CCC(NC(=O)/C=C/c3cc(Br)cs3)CC1)CC2 (centres undefined),5.26%,2.93%,-0.56%
CC1(C)NC(N)=NC(=N)N1OCCOc1cccc(C(F)(F)F)c1,1.04%,0.2%,2.45%
COc1cccc2cc(C(=O)N[C@@H](CC(C)C)C(=O)N[C@H](/C=N/NC(=O)c3ccccc3)Cc3c[nH]cn3)oc12,2.75%,0.99%,3.92%
CCCCC(=O)N(CCOC)Cc1ccc(-c2ccc(CNCCC)cn2)cc1,7.95%,6.86%,5.46%
O=C(CSc1nnc(-c2ccccc2Br)[nH]1)c1c[nH]c2ccccc12,-0.5%,-0.7%,1.98%
Cc1ccc(Nc2nc(N/N=C/c3cc4c(cc3Br)OCO4)nc(Nc3ccc([N+](=O)[O-])cc3)n2)cc1C,1.58%,2.19%,4.71%
Clc1cccc(C=NNc2ccnc3cc(Cl)ccc23)c1,-1.51%,-2.17%,-3.26%

# Reference: ChEMBL document CHEMBL3433997, “St. Jude Leishmania screening dataset” (2016)
